Active and inactive are the calls of the source.

The target of this assay is NADPH oxidase 4 (Homo sapiens) (UniProt Q9NPH5). The experiment in a line: compounds shifting NOX4 Amplex Red fluorescence – cell-based, HEK293-NOX4, tetracycline-induced, NOX inhibitor project, primary screen (AID 1160). Particulars: HEK293-NOX4, Amplex Red H2O2 fluorescence, 45 min; higher = more signal, called active from +8 up or from −8 down.
NADPH oxidase 4 (Homo sapiens), sequence (Q9NPH5 whole entry, looked up): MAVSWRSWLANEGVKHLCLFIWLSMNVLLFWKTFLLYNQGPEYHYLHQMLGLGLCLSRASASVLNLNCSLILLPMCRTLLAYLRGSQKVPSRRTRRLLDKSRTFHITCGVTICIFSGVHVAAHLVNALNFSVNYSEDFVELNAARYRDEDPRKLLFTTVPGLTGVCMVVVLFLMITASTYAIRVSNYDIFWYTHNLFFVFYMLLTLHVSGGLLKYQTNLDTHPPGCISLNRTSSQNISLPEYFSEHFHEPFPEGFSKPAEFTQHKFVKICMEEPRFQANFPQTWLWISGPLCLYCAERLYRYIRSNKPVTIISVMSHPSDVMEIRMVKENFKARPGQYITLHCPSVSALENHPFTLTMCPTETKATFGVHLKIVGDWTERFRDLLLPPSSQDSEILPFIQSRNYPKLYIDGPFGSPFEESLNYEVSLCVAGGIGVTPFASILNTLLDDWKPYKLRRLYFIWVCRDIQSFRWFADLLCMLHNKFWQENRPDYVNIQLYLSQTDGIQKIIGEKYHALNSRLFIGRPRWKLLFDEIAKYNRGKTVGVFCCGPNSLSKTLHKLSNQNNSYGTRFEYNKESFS
In the case of `COC(=O)C1(Cc2ccccc2)C=C2C(=C(C(C)C)C(=O)C2C)CN1` (stereo not given), the z-score was -5.34 (inactive).
Under `Cc1c(NC(=O)/C(C#N)=C/C=C/c2ccccc2[N+](=O)[O-])c(=O)n(-c2ccccc2)n1C` stands 0.0287 (inactive); under `[N-]=[N+]=NCc1ccccc1C[C@@]1(C(=O)NCCN2CCOCC2)N=C(c2ccc(OCCCO)cc2)O[C@@H]1c1ccccc1N=[N+]=[N-]`, -1.36 (inactive).
Under `C[n+]1ccc(CCCO)cc1` stands -0.435 (inactive).
For the compound `CN1C(=O)C2C=CC(C(O)c3c(F)cccc3Cl)N(Nc3ccccc3)C2C1=O` (stereo not given), the z-score was -4.96 (inactive).
Under `C=C[C@@H](C)[C@H](OC(=O)Nc1ccc(SC)cc1)c1ccc(OCCO)cc1` stands -0.14 (inactive); under `CC(C)C(O)C1C=CC2C(=O)N(C)C(=O)C2N1N(c1ccccc1)c1ccccc1` (stereo not given), -0.583 (inactive).
With `O=C1c2ccccc2[C@](Cc2ccccc2I)(C(=O)NCc2ccccc2)[C@H](c2ccc(CO)cc2)N1C1CCCCC1`, the z-score is 0.289 (inactive).
Under `CC(=O)n1cc(C(O)C2C=CC3C(=O)N(Cc4ccccc4)C(=O)C3N2n2cnnc2)c2ccccc21` (stereo not given) stands -0.738 (inactive); under `COc1cc2c(cc1OC)CN(C(=O)[C@H]1[C@@H]3C(=O)O[C@@H](c4ccccc4)[C@@H](c4ccccc4)N3[C@@H](c3ccc(OCCO)cc3)[C@]13C(=O)Nc1ccc(C#CC4(O)CCCCCC4)cc13)CC2`, 0.882 (inactive).
Under `O=c1cccc(-c2ccc(C(F)(F)F)cc2)o1` stands -2.27 (inactive); under `COc1ccc(C(O)C2C=CC3C(=O)N(Cc4ccccc4)C(=O)C3N2n2cnnc2)c2ccccc12` (stereo not given), -0.674 (inactive).
Under `CC(C)(C)OC(=O)CC[C@]1(C(=O)NCCN2CCOCC2)N=C(c2ccc(OCCCO)cc2)O[C@H]1c1ccccc1N=[N+]=[N-]` stands 1.62 (inactive).
For `C=CC[C@H](OC(=O)Nc1ccc(OC)cc1)c1ccc(O)c2ccccc12`, the z-score was -1.58 (inactive).
`COC(=O)[C@@]1(Cc2ccc(OC)cc2)[C@H]2c3cc(C(=O)N4CCCC4)n(CCc4cc5ccccc5[nH]4)c3C[C@H]2CN1C(=O)c1ccccc1`: the z-score was 0.319 (inactive).
Under `COc1ccc(CCNC(=O)[C@@]2(Sc3ccc(C)cc3)CC(=O)N(Cc3cc(C(F)(F)F)cc(C(F)(F)F)c3)[C@@H]2c2ccc(CO)cc2I)cc1` stands -1.07 (inactive).
Under `COc1ccc(C(O)C2C=CC3C(=O)N(C)C(=O)C3N2N2CCCCC2)cc1` (stereo not given) stands -0.744 (inactive); under `COc1ccc([Si](C)(C)[C@@H]2[C@@H](CC(=O)N3CCC[C@H]3CO)O[C@]3(C(=O)N(Cc4ccc(N5C(=O)c6cccc7cccc5c67)cc4)c4ccccc43)[C@H]2C)cc1`, 1.37 (inactive).
For the compound `O=C1c2ccccc2[C@@]2(Cc3ccccc3N(C3CC3)C2=O)[C@H](c2ccc(CO)cc2)N1C1CCCCC1`, the z-score was -1.7 (inactive).
Under `CCOC(=O)C1=CC[C@@H](c2cc(Cl)ccc2Cl)N(S(=O)(=O)c2ccc(C)cc2)[C@H]1c1ccc(OC)cc1` stands -0.51 (inactive); under `CC=CC(O)C1C=CC2C(=O)N(C)C(=O)C2N1N1CCCCC1` (stereo not given), -0.473 (inactive); under `C=C(C(=O)CC[C@H](OC(C)=O)c1cccc(OCCO)c1)C(C)C`, -0.481 (inactive).
Regarding `CC(C)C(=C=CC[C@H](O)c1ccc(OCCO)cc1)C[C@H](O)c1cc(Cl)cc(Cl)c1O`, the z-score was -0.473 (inactive).
Under `COc1ccc(C#Cc2ccc3c(c2)[C@]2(C(=O)N3)[C@H](C(=O)N3CCc4cc(OC)c(OC)cc4C3)[C@H]3C(=O)O[C@H](c4ccccc4)[C@H](c4ccccc4)N3[C@@H]2c2ccc(O)cc2)cc1` stands 0.574 (inactive); under `CN1C(=O)[C@@]2(CCS(=O)(=O)c3ccccc3)N=C(c3ccc(OCCCO)cc3)O[C@H]2c2ccccc21`, 0.479 (inactive); under `CC[C@H]1C2=C3C(CC[C@H]4C(OCc5ccc(F)cc5C(F)(F)F)OC[C@](C)([C@@H]34)N(C(=O)OC(C)(C)C)C2)C2COC(=O)OCC21` (stereo not given in full), -1.74 (inactive).
Under `Cc1ccc(S[C@]2(C(=O)NCc3ccccc3)CC(=O)N(C(C)C)[C@@H]2c2ccc(CO)cc2I)cc1` stands -1.1 (inactive).
Under `Cc1ccc(C(C)CC(O)C2C=CC3C(=O)N(c4ccccc4)C(=O)C3N2Nc2ccc(C(C)C)cc2)o1` (stereo not given) stands -2.34 (inactive).
For the compound `COCCOC(=O)N1C(=O)[C@@]2(c3cc(C#Cc4ccc(OC)cc4)ccc31)[C@H](C(=O)NC[C@H](O)c1ccccc1)[C@H]1C(=O)O[C@H](c3ccccc3)[C@H](c3ccccc3)N1[C@@H]2c1ccc(O)cc1`, the z-score was 0.0374 (inactive).
Under `COCCOC(=O)N1C(=O)[C@@]2(c3cc(C#CC4(O)CCCCCC4)ccc31)[C@H](C(N)=O)[C@H]1C(=O)O[C@H](c3ccccc3)[C@H](c3ccccc3)N1[C@@H]2c1ccc(O)cc1` stands 0.547 (inactive).
Under `CC1CC/C=C\[C@H]2OC34C=CCN(C(C)C)C(=O)[C@H]3N(CCCCCO)C(=O)[C@@H]4C2C(=O)O1` (stereo not given in full) stands -0.338 (inactive).
Take `CCOC(=O)C1=CC[C@@H](c2ccccc2)N(S(=O)(=O)c2ccc(C)cc2)C1`: the z-score is -1.44 (inactive).
Under `CCN(CC)c1ccc(N2CC=CC34O[C@@H]5/C=C\CCC(C)OC(=O)C5[C@H]3C(=O)N(CCO)[C@@H]4C2=O)cc1` (stereo not given in full) stands 0.785 (inactive); under `C=CCOC(=O)[C@H]1[C@@H]2C(=O)O[C@@H](c3ccccc3)[C@@H](c3ccccc3)N2[C@@H](c2ccc(OCCOC(=O)[C@H]3C[C@H]4C(=O)N[C@@H](CCCC[N+](C)(C)C)C(=O)N4[C@H]3c3cccc(OCCO)c3)cc2)[C@]12C(=O)Nc1ccc(I)cc12`, 0.0287 (inactive); under `O=C1C[C@@](C(=O)NCC(F)(F)F)(c2ccc([N+](=O)[O-])cc2)[C@@H](c2ccc(CO)cc2)N1C1CCCCC1`, 0.24 (inactive).

The values are drawn from PubChem BioAssay.
